Measured values: PubChem BioAssay AID651821 (The Scripps Research Institute Molecular Screening Center, 2012)
Out of some 370,000 compounds screened, about 4,700 (1.3%) were called active.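 The calls were made as follows: active = inhibition above the plate cutoff, the mean of all test compounds on that plate plus 3 SD (cut at about 35% in these data); inactive = the rest.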 The entries come from a sample that favours actives as a whole.

assay: small molecules binding CAG repeat RNA – biochemical, fluorescence, primary screen (AID 651821); conditions: r(CAG) RNA repeat, TO-PRO-1 dye displacement fluorescence; at 3 µM; hits give high values;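 also: 0% = DMSO alone and 100% = 100 µM mitoxantrone as full dye displacement; higher means more dye released from RNA so lower well fluorescence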

Compound	inhibition
CCOc1ccccc1C(=O)N1CCC[C@@H]1C(=O)N1CCC[C@H]1C(=O)NCc1ccccc1	-1.61% (inactive)
CN[C@H]1C[C@H]2c3cc(N4CCOCC4)ccc3CCN2C[C@H]1[C@H](C)O	0.53% (inactive)
Nc1ncnc2c1ncn2[C@@H]1O[C@H](C(=O)N[C@@H](CCc2ccccc2)C(=O)N2CCCN(Cc3cccs3)CC2)[C@@H](O)[C@H]1O	1.07% (inactive)
O=C(Nc1ccc2c(c1)CCC2)c1cccc(S(=O)(=O)N2CCN(c3ccc(F)cc3)CC2)c1	13% (inactive)
Oc1c(Cl)cc(Cl)c(Cl)c1Cc1c(O)c(Cl)cc(Cl)c1Cl	94% (active)
COc1ccc(OCCCC(=O)Nc2nnc(C3CCCO3)s2)cc1 (centres undefined)	-2.42% (inactive)
CC(=O)Nc1ccc(C(=O)CSc2nc3ccc(C)cc3[nH]2)cc1	14.5% (inactive)
COc1cccc(-c2nn(-c3ccccc3)cc2/C=C(\C#N)C(=O)NCCCn2ccnc2)c1	4.33% (inactive)
C=CCSc1nnc2c(n1)-c1cccc3cccc-2c13	7.81% (inactive)
O=C(N1CCOCC1)N1CC[C@H]2[C@H](CCCN2Cc2ccc(F)cc2)C1	-0.35% (inactive)
O=C(C(=O)N1CCC(c2ccccc2)CC1)c1ccccc1	1.3% (inactive)
O=C(Nc1nnc(-c2ccccc2)o1)c1cc(-c2cccs2)nc2ccccc12	56.2% (active)
O=C(CSc1nnc(-c2cccc(Cl)c2)n1Cc1ccco1)Nc1ccc(OCc2ccccc2)cc1	8.04% (inactive)
O=C1/C(=C/c2cccs2)SC(=S)N1C1CCS(=O)(=O)C1 (centres undefined)	-0.31% (inactive)
COc1ccc(NC(=O)c2cn(-c3ccccc3)nc2SC)cc1	5.53% (inactive)
Cc1ccc(Cn2cc(CN3[C@@H](C)COc4cc(Br)ccc4S3(=O)=O)nn2)cc1	3.68% (inactive)
C=CCN1[C@@H](Cc2ccccc2)COc2cccc(N3CCSCC3)c2S1(=O)=O	5.53% (inactive)
C=CCN1C(=O)[C@@H](CC(=O)NCCCCc2ccccc2)[C@]2(C(=O)OCC)CCCCC/C=C/12	3.6% (inactive)
O=S(=O)(Nc1ncnc2sccc12)c1cccc(F)c1	5.08% (inactive)
COc1ccc2c(c1)N(C)/C(=C1/SC(=S)N(NC(C)=O)C1=O)S2	5.15% (inactive)
COC(=O)c1ccc(COc2ccc(/C=C/C(=O)c3ccc(OC)c(CSCC(=O)O)c3)cc2OC)cc1	43.7% (active)
CC(C)NC(=O)/C(C#N)=C\c1ccc(N(C)C)c(Br)c1	-7.35% (inactive)
CCOC(=O)CSc1nncc2ccc(OC)c(OC)c12	-1.96% (inactive)

Compound	inhibition
COc1ccc(-c2cc(=O)oc3cc(OC(C)C(=O)NCC4CCC(C(=O)O)CC4)ccc23)cc1 (centres undefined)	8.77% (inactive)
CCN(CC)C(=O)CC[C@H]1CC[C@]2(CCCN(Cc3ccc(Cl)cc3)C2)O1	-2.21% (inactive)
COC(=O)C1=C(C)N(Cc2cccc(C(F)(F)F)c2)C(=NCc2cccc(C(F)(F)F)c2)NC1c1ccccc1C(F)(F)F (centres undefined)	1.52% (inactive)
C[C@@H]1CN([C@H](C)CO)S(=O)(=O)c2ccc(C#C[C@@H](C)O)cc2O[C@@H]1CN(C)Cc1ccc(-c2ccccc2)cc1	4.36% (inactive)
Cc1ccc(NC(=O)c2cc(C)nn2-c2ccccc2)c(C)c1	2.01% (inactive)
C=CCCC(=O)Nc1nc(C)c(-c2csc(Nc3ccc(Cl)cc3)n2)s1	31.7% (inactive)
N[C@@H](Cc1ccccc1)C(=O)N1CCC[C@@H]1C(=O)N1CCC2CCN(S(=O)(=O)c3ccccc3)CC21 (some centres undefined)	0.99% (inactive)
Cc1ccc(S(=O)(=O)N2[C@@H](c3ccc(Br)cc3)C(C(=O)O)=C[C@H]2CC2CCCC2)cc1	82.8% (active)
Cc1ccc(S(=O)(=O)N2CCCC2CO)cc1 (centres undefined)	-2.42% (inactive)
COc1ccc(-c2cc(-c3nnc(SCc4ccc([N+](=O)[O-])cc4)n3N)[nH]n2)cc1	9.69% (inactive)
OC(c1ccccc1)(c1ccccc1)C1CCN(CCCOc2ccc(-c3ccsc3)cc2)CC1	9.5% (inactive)
CCCC1=Nc2cc(C(=O)NCc3ccco3)ccc2Sc2ccccc21	2.23% (inactive)
CC(C)(C)OC(=O)NCc1cc(F)ccc1/C=C/S(=O)(=O)NCCc1ccccc1	-0.33% (inactive)
Nc1ncnc2c1ncn2C1OC(CO)CC1O (centres undefined)	0.74% (inactive)
CCC(C)Cn1c(O)cc2nn(-c3nc4ccccc4s3)c(=O)c-2c1C (centres undefined)	56.8% (active)
Cc1ccc(C)c2c1cc(C)c1nnc(SCC(=O)Nc3cccc(C(=O)O)c3)n12	2.06% (inactive)
O=S1(=O)c2c(cccc2N2CCSCC2)Oc2ccccc2CN1Cc1cn(Cc2ccc(F)cc2)nn1	8.25% (inactive)
COc1ccc(-c2cc(=O)oc3cc(OCC(=O)N[C@@H](Cc4c[nH]c5ccccc45)C(=O)O)ccc23)cc1	55.5% (active)
O=C(O)/C(=C/c1cccnc1)NC(=O)c1ccccc1	1.01% (inactive)
O=C(CCCCCN1C(=O)C2C3C=CC(C3)C2C1=O)Nc1ccccn1 (centres undefined)	1.49% (inactive)
CC(CCN1CCC(C(O)(c2ccccc2)c2ccccc2)CC1)Oc1ccc(C(F)(F)F)cc1 (centres undefined)	2.52% (inactive)
O=C(O)CCn1cc(/C=C/C(=O)c2ccc(Cl)cc2)c(-c2cccc(Br)c2)n1	82.8% (active)
O=C(CSc1nnc(SCc2ccc(F)cc2)s1)Nc1ccc(C(=O)O)cc1	24.4% (inactive)

Compound	inhibition
O=C(O)Cn1cnc2c(NCc3ccccc3)ncnc21	2.28% (inactive)
Cc1ccccc1CN1CCCCC(NC(=O)c2cccc(C#N)c2)C1=O (centres undefined)	3.06% (inactive)
CC(=O)N(c1ccc2oc(=O)sc2c1)S(=O)(=O)c1ccc(C)cc1	42.4% (active)
Nc1cccc(-c2cncc(N3CCN(Cc4ccccn4)CC3)n2)c1	2.15% (inactive)
Cc1c(C)c2c(OCC(=O)N[C@@H](C(=O)O)c3ccccc3)cc3c(c2oc1=O)CCC(C)(C)O3	41.1% (active)
CC(=O)Oc1ccc(C)cc1N1C(=O)c2ccc(C(=O)O)cc2C1=O	4.11% (inactive)
O=C(O)c1ccccc1-c1ccccc1C(=O)Nc1ccccc1Br	1.52% (inactive)
O=[N+]([O-])c1cc(Cl)cc(/C=N/NC(=S)Nc2cc(S(=O)(=O)N3CCOCC3)ccc2Cl)c1O	37.7% (active)
OC(c1ccccc1)c1nc(-c2cnc3ccccc3c2)cs1 (centres undefined)	16.2% (inactive)
CCOc1c(Br)cc(/C=C2\C(=O)N(CCC#N)N=C2C)cc1OC	16.2% (inactive)
COc1ccc(Cn2cc(CN3[C@@H](CC(C)C)COc4cc(Br)ccc4S3(=O)=O)nn2)cc1	2.72% (inactive)
O=C(Nc1nc2ccc(Cl)cc2s1)c1cc(-c2ccc(Cl)cc2)nc2ccccc12	7.74% (inactive)
Cc1noc(NS(=O)(=O)c2ccc(NC(=O)C34CCC(CC3)C4)cc2)c1C	2.57% (inactive)
CCc1ccc(C2=CC(=O)CC(C)(C)C2=O)cc1	3.63% (inactive)
CCN(CC)C(=O)CSC(Nc1cccc(F)c1)=C(C#N)C#N	56.7% (active)
O=S1(=O)CC(N2CCN(CCO)CC2)CN1Cc1cn(Cc2cccc(Cl)c2)nn1 (centres undefined)	1.81% (inactive)
CCCCCCCCN1C(=O)[C@@H](CC(=O)NCCCC)C[C@@]2(C(=O)OC)C1=C[C@H](C(C)(C)C)O[C@@H]2C	0.05% (inactive)
O=[N+]([O-])c1cc(S(=O)(=O)Nc2cccc(Cl)c2)ccc1N=Nc1c(O)[nH]c2ccccc12	8.1% (inactive)
CC(=O)Nc1cnc(-c2ccc(O)cc2C)cn1	1.38% (inactive)
C[C@H]1CCC/C=C/C(=O)c2c(O)cc(O)cc2CC(=O)O1	6.03% (inactive)
Cc1c(NC(=O)Nc2cccc([N+](=O)[O-])c2)c(=O)n(-c2ccccc2)n1C	-1.07% (inactive)
CCOC(=O)C1CSCCS(=O)(=O)N1Cc1ccc(Cl)cc1 (centres undefined)	1.28% (inactive)
C=CCn1c(C2CC(=O)N(c3ccc(C)cc3)C2)nc2ccccc21 (centres undefined)	-6.52% (inactive)

Compound	inhibition
O=C(NCc1ccco1)C1CCCN(S(=O)(=O)c2ccc(Cl)s2)C1 (centres undefined)	-0.27% (inactive)
Cc1[nH]c2ccc(S(N)(=O)=O)cc2c1C	2.18% (inactive)
COc1ccc(-n2c(COc3ccccc3)nnc2SCC(=O)Nc2ccc3c(c2)OCO3)cc1	3.35% (inactive)
Cc1cc(C)c2nc(-c3ccco3)cc(C(=O)O)c2c1	67.3% (active)
Cc1ccc(NC(=O)CC2S/C(=N/N=C3\CCCc4ccccc43)NC2=O)cc1 (centres undefined)	42.2% (active)
O=C(COc1ccc2c(C(F)(F)F)cc(=O)oc2c1)Nc1ccc2c(c1)OCCO2	4.46% (inactive)
COc1ccc(-c2cc(C(=O)NC(Cc3c[nH]c4ccccc34)C(=O)O)c(C)o2)cc1OC (centres undefined)	53.8% (active)
Cc1ccc2nc(CN(C)C(=O)[C@@H](Cc3ccccc3)NC(=O)[C@H]3O[C@@H](n4ccc(=O)[nH]c4=O)[C@H](O)[C@@H]3O)[nH]c2c1	0.21% (inactive)
CC(C)N1CCCCC(NC(=O)c2ccc3ccccc3c2)C1=O (centres undefined)	2.21% (inactive)
CCOC(=O)c1oc2c(CN3CCN(C)CC3)c(O)ccc2c(=O)c1-c1ccc(Br)cc1	-3.79% (inactive)
COC(=O)[C@@]12CCCCC3=C1N(CCC3)C(=O)[C@H]2CC(=O)NCc1cccc2ccccc12	3.84% (inactive)
COc1cc2ccccc2cc1C(=O)Nc1ccc(S(=O)(=O)Nc2cc(C)on2)cc1	67.5% (active)
N#Cc1ccc(OC[C@@H](O)CN2CCC(C(O)(c3ccccc3)c3ccccc3)CC2)c(F)c1	-3.22% (inactive)
CC(=O)O[C@H]1CC[C@@]2(C)[C@@H](CC[C@@H]3[C@@H]2CC[C@]2(C)[C@@H](C(C)(C)O)C[C@@H]32)C1	5.36% (inactive)
O=C(O)c1ccc(NC(=O)c2ccc(COc3ccc(Cl)cc3)o2)cc1	22.1% (inactive)
CCCOc1ccc(Oc2c(Cl)cnn(Cc3cccc4ccccc34)c2=O)cc1	6.74% (inactive)
COc1ccc2c(C)c(CCC(=O)NC3CC3)c(=O)oc2c1C	-3.01% (inactive)
O=C(CCCN1C(=O)/C(=C\c2ccco2)SC1=S)Nc1cccc2ccccc12	40.1% (active)
O=S(=O)(c1cccs1)N1CCCc2nc(-c3ccc(Br)cc3)ccc21	4.14% (inactive)
Cc1ccc(Sc2cc(C(=O)c3ccccc3C(=O)O)ccc2[N+](=O)[O-])cc1	72.1% (active)
